Rows were chosen to be rich in hits. Some 12% of all compounds tested hit in one or more screens of this group.
BAZ2B inh: inhibitors of human BAZ2B bromodomain; AID 504333; Potency, µM (highest dose often 114 µM), usual class: inhibitors; Q9UIF8; AlphaScreen BAZ2B-H3K14Ac peptide displacement; 360,000 compounds, 4.4% hits; further: nearly all actives have a fitted effect of over 60% in size
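AlphaScreen displacement of biotin-H3(5-23)K14Ac peptide (50 nM final) from BAZ2B (50 nM final) in PBS pH 7.4, 0.01% Tween-20; complex preformed 30 min RT, then compounds (top 110 uM) 30 min RT, beads 20 min dark.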
HP1b chromo inh: HP1-beta chromodomain-methylated histone interaction inhibition | P83916 | AlphaScreen HP1-beta / biotin-H3K9me3 peptide binding | Potency, µM (titrated, usually from 114 µM), hits mostly inhibitors | 390,000 compounds, 0.56% hits | AID 540317; further: nearly all actives have a fitted effect of over 70% in size
Target sequence (P83916 whole entry, looked up): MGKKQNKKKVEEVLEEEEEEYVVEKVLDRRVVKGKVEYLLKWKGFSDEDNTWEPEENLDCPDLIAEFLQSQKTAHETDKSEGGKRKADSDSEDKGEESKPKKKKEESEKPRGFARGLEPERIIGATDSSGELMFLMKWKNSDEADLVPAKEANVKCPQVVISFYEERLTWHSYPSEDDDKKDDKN
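Compound inhibition of the preformed complex between 50 nM HP1-beta and 50 nM biotinylated H3K9me3 peptide was read by AlphaScreen. Buffer was PBS pH 7.4 with 0.01% Tween-20. Incubations ran 30 min at room temperature, with 10 ug/mL donor/acceptor beads.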
L3MBTL1 inh: inhibitors of human L3MBTL1; AlphaScreen L3MBTL1–H3K9me1 peptide binding; Potency, µM (doses to about 57.1 µM), usual class: inhibitors; 230,000 compounds, 0.66% hits; further: nearly all actives have a fitted effect of over 60% in size
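AlphaScreen proximity signal between nickel-chelate acceptor and streptavidin donor beads (final 10 ug/mL) reports binding of 50 nM L3MBTL1 to 75 nM biotin-H3 K9me1 peptide; complex incubated with compounds 30 min at room temperature; cefsulodin titration as control.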
Sfp PPTase inh: inhibitors of Bacillus subtilis Sfp phosphopantetheinyl transferase | Q9F4F7 | AID 1490 | 310,000 compounds, 3.5% hits | Biochemical Sfp PPTase activity, qHTS | Potency, µM, actives largely listed as inhibitors;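 further: the enzyme is Sfp with the accession as filed and its product quenches rhodamine fluorescence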
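Reaction rates are the 30-min fluorescence difference (ex 525, em 598 nm) in wells containing 15 nM Sfp, 5 uM rhodamine-CoA and 12.5 uM BHQ-2-YbbR at pH 7.6 with 10 mM MgCl2.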
G9a inh: inhibitors of human histone lysine methyltransferase G9a; Q96KQ7; G9a H3K9 monomethylation, AlphaScreen, 2 h; Potency, µM (highest dose often 102 µM), hits mostly inhibitors; 350,000 compounds, 8.8% hits; AID 504332; further: nearly all actives have a fitted effect of over 75% in size
Target sequence (Q96KQ7 913-1193 limits assumed): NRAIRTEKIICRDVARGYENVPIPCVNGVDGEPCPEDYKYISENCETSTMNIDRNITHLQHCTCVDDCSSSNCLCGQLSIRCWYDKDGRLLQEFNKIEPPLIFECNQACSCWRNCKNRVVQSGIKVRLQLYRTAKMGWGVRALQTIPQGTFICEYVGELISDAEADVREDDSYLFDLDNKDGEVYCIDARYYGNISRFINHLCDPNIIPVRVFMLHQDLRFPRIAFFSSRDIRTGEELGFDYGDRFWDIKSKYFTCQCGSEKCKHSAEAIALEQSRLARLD
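G9a (20 nM) was preincubated 15 min with compound, then reacted 2 h at room temperature with 500 nM biotin-H3K9 peptide and 20 µM SAM. Monomethyl-H3K9 detected by AlphaScreen using anti-H3K9me1 antibody.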
JMJD2A Tudor inh: blocks the human JMJD2A Tudor domain; O75164; AlphaScreen JMJD2A-Tudor / H3K4me3 peptide binding; AID 504339; Potency, µM (top dose mostly 114 µM), hits mostly inhibitors; 390,000 compounds, 4.4% hits; further: nearly all actives have a fitted effect of over 50% in size
Large screens that a line does not name were inactive. The call rests on the fitted dose curve; in most records, active means well fitted curve in the direction sought with a large enough effect; inconclusive means small, poorly fitted or top-dose-only effect, or another doubt; inactive means no such curve, though single readings can be large; an effect the other way counts as inactive or inconclusive.

CCN(CC)C(=O)C1CCCc2c1[nH]c1ccc(Cl)cc21 (stereo not given)	G9a inh inconclusive
Cc1noc(C)c1NC(=O)Nc1cccc2c1O[C@H](CN(C)C(=O)NC(C)C)[C@@H](C)CN([C@H](C)CO)C2=O	none (no result: BAZ2B inh, Sfp PPTase inh, G9a inh)
O=S(=O)(c1ccc(Br)cc1)c1nc(-c2ccco2)oc1NCC1CCCO1 (stereo not given)	BAZ2B inh inconclusive, G9a inh 35.5µM
CC1(C)c2ccccc2N2CC(=O)NC21/C=C/c1ccco1 (stereo not given)	BAZ2B inh inconclusive, Sfp PPTase inh 3.2µM, G9a inh 32µM
CNC(=O)N(O)C1N(/N=C/c2ccc(SC)cc2)C(=S)SC1(C)C (stereo not given)	none (no result: L3MBTL1 inh)
CC(=O)Nc1ccc(-c2nnc(SCC(=O)Nc3ccc4c(c3)oc3ccccc34)n2C)cc1	JMJD2A Tudor inh 100µM
COc1ccc(C(=O)OCC(=O)NC2CCCCCCC2)cc1OC	none (no result: BAZ2B inh, Sfp PPTase inh, G9a inh)
CCOC(=O)C1=C(C)N=c2s/c(=C/c3ccc(OCC(=O)O)cc3)c(=O)n2C1c1ccc(OC)cc1OC (stereo not given)	BAZ2B inh 35µM, G9a inh 50µM, JMJD2A Tudor inh 50µM
Cc1ccc(C)c(NC(=O)CN(C)C(=O)C2=NNC(=O)CC2)c1	none (no result: BAZ2B inh, Sfp PPTase inh, G9a inh)
Cc1cc(F)ccc1S(=O)(=O)Nc1ccc(C(=O)N2CCCCC2)cc1	none (no result: BAZ2B inh, Sfp PPTase inh, G9a inh)
CC1CC1C(=O)N1CCN(S(=O)(=O)c2cc(C(F)(F)F)cc(C(F)(F)F)c2)CC1 (stereo not given)	none (no result: Sfp PPTase inh)
CCN1CCCc2cc(CN(CCN3CCOCC3)C(=O)Nc3ccc(C)c(C)c3)ccc21	BAZ2B inh 45µM, HP1b chromo inh inconclusive, G9a inh 8.9µM, JMJD2A Tudor inh 28µM (no result: L3MBTL1 inh)
c1ccc(-[n+]2nc(Nc3cccc4ccccc34)sc2-c2c3ccccc3cc3ccccc23)cc1	BAZ2B inh 3.55µM, HP1b chromo inh inconclusive, L3MBTL1 inh inconclusive, JMJD2A Tudor inh 2.51µM (no result: Sfp PPTase inh)
O=C(Nc1nc2ccc(F)cc2s1)C1=COCCO1	G9a inh 50µM (no result: Sfp PPTase inh)
COc1cc(C2c3sc(=O)[nH]c3SC3C(=O)N(c4ccc(Br)cc4)C(=O)C32)ccc1O (stereo not given)	BAZ2B inh inconclusive, G9a inh inconclusive, JMJD2A Tudor inh inconclusive
COc1ccc(C2C(C(C)=O)=C(O)C(=O)N2C)c(OC)c1 (stereo not given)	G9a inh 45µM, JMJD2A Tudor inh inconclusive
COc1ccccc1CC(=O)NC1CCCc2ccccc21 (stereo not given)	none
COC(=O)CCC(=O)c1ccn(S(=O)(=O)c2ccccc2)c1	none (no result: L3MBTL1 inh)
Cc1ccc(-c2noc(CNC(=O)COc3cc(C)c(Br)c(C)c3)n2)cc1	none (no result: L3MBTL1 inh, Sfp PPTase inh)
COc1ccc(C2c3[nH]c4ccccc4c3CC3C(=O)N(CCc4ccc(OC)c(OC)c4)CC(=O)N32)cc1 (stereo not given)	none (no result: BAZ2B inh, HP1b chromo inh, L3MBTL1 inh, G9a inh, JMJD2A Tudor inh)
COc1cccc(C(=O)C[n+]2ccccc2/C=N/O)c1	G9a inh 50µM
COc1ccc(-c2nc(C)c(CCNC(=O)C(=O)Nc3cccc(F)c3)s2)cc1OC	none (no result: L3MBTL1 inh, Sfp PPTase inh)
COc1ccc(Nc2cc(C(=O)NCCCN3CCN(C)CC3)c3ccccc3n2)cc1OC	G9a inh 3.5µM
C=CCn1c(-c2cccn(Cc3ccc(Cl)cc3Cl)c2=O)n[nH]c1=S	G9a inh 2.8µM, JMJD2A Tudor inh 56µM
Cn1nccc1C(=O)Nc1ccc(OC(=O)c2ccnn2C)cc1	G9a inh 1.6µM (no result: L3MBTL1 inh)
CC(=O)N1c2ccc(S(=O)(=O)N(C)CC(=O)NC3CCCCC3C)cc2CC1C (stereo not given)	G9a inh inconclusive (no result: L3MBTL1 inh)

High-throughput results from PubChem.
